Source: PubChem
The sample as a whole holds a higher share of hits than the screen did.
IDE exosite inh: exo-site inhibitors of human insulin-degrading enzyme | hit rate 6.3% among 17,000 | purified IDE, FL-6b probe fluorescence polarization; active compounds read low | z-score at 20 µM | P14735;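 active = z-score of -3 or lower, meaning strong loss of probe binding signal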;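 note: His-tagged human IDE residues 42-1019 made in E. coli with 30 nM FL-6b probe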
The depositor's hits bear a star; ! = not confirmed by another sample.

SMILES	IDE exosite inh
CCS(=O)(=O)N1CC(=O)N2[C@H](CO)[C@H](c3ccc(-c4ccccc4)cc3)[C@@H]2C1	1.6
COCCNC(=O)C[C@H]1CC[C@H]2[C@@H](COC[C@@H](O)CN2C(=O)c2cc(Cl)cc(Cl)c2)O1	2
CO[C@H]1CN(C)C(=O)c2cc(NC(C)=O)ccc2OC[C@H](C)N(Cc2ccncc2)C[C@@H]1C	0.96
CCCC#Cc1ccc([C@@H]2[C@H]3CN(C(=O)c4ccncc4)CC(=O)N3[C@H]2CO)cc1	-0.44
Cc1cccc(-c2ccc([C@@H]3[C@@H](CO)N4CCCCN(Cc5cncnc5)C[C@@H]34)cc2)c1	-6.7*
CC(=O)N1[C@@H](CO)[C@@H](c2ccccc2)C12CN(S(=O)(=O)c1ccccc1)C2	1.1
CS(=O)(=O)N1CC(=O)N2[C@@H](CO)[C@H](c3ccc(C#Cc4ccc(F)cc4)cc3)[C@@H]2C1	0.17
CCS(=O)(=O)N1CCCCN2[C@H](C1)[C@H](c1ccc(C#Cc3ccccn3)cc1)[C@@H]2CO	-0.6
CS(=O)(=O)N1CCCCN2[C@H](CO)[C@@H](c3ccc(C#Cc4ccccn4)cc3)[C@@H]2C1	-1.6
O=C1CN(S(=O)(=O)c2cccc(F)c2)C[C@H]2[C@H](c3ccc(C4=CCCC4)cc3)[C@@H](CO)N12	-0.33
O=C(Cc1cccnc1)N1CC(=O)N2[C@H](CO)[C@@H](c3ccc(C#CC4CC4)cc3)[C@H]2C1	-0.045
O=C(Cc1ccccc1)N1CC(=O)N2[C@H](C1)[C@@H](c1ccc(-c3ccc(F)cc3)cc1)[C@@H]2CO	-2
COc1ccc(NC(=O)N(C)C[C@H]2Oc3c(NS(=O)(=O)c4c(C)noc4C)cccc3C(=O)N([C@@H](C)CO)C[C@H]2C)cc1	-0.37
O=S(=O)(c1ccc(F)cc1)N1C[C@@H]2N[C@H](C1)C2c1ccc(/C=C/c2ccccc2)cc1 (stereo partly specified)	0.82
CCS(=O)(=O)N1[C@H](C#N)[C@@H](c2ccc(C#CC(C)C)cc2)[C@H]1CO	0.077
O=C(C[C@H]1CC[C@H](NC(=O)c2cccnc2)[C@H](CO)O1)NCc1ccc(Cl)c(Cl)c1	1.2
O=C(CC1CC1)N1CC(=O)N2[C@H](C1)[C@@H](c1ccc(C#Cc3ccccc3)cc1)[C@@H]2CO	-8.5*
CN(C)CC(=O)N1CC(=O)N2[C@H](CO)[C@@H](c3ccc(/C=C/c4ccccc4)cc3)[C@H]2C1	-5.6*
C/C=C/c1ccc([C@H]2[C@@H](CO)N(C(C)=O)[C@@H]2CN(CCC)C(=O)C2CCC2)cc1	2.7
COc1ccc(S(=O)(=O)N2CCCCN3[C@@H](CO)[C@H](c4ccc(C#CCC(C)C)cc4)[C@@H]3C2)cc1	6.3
CN1CCN(C(=O)C[C@H]2CC[C@H]3[C@@H](COc4ccc(NC(=O)c5cccs5)cc4C(=O)N3C)O2)CC1	-0.8
COCC(=O)N1[C@@H](C#N)[C@@H](c2ccccc2)[C@@H]1CO	1.6
O=C(Cc1ccccn1)N1CC(=O)N2[C@H](CO)[C@@H](c3ccc(C#CC4CCCCC4)cc3)[C@@H]2C1	0.048
O=C(c1cnccn1)N1CC(=O)N2[C@@H](CO)[C@@H](c3ccc(C#CCc4ccccc4)cc3)[C@@H]2C1	-0.76
O=C1CCC(=O)N[C@H](c2ccc(F)cc2)C/C=C\C[C@@H](c2ccc(F)cc2)N1	-0.81
SMILES	IDE exosite inh
COc1ccccc1-c1ccc([C@@H]2[C@@H](C#N)N(C(=O)C3CC3)[C@@H]2CO)cc1	-17*
CS(=O)(=O)N1CC(=O)N2[C@H](CO)[C@@H](c3ccc(C#CCc4ccccc4)cc3)[C@H]2C1	0.43
O=C(CC1CC1)N1CC(=O)N2[C@H](CO)[C@@H](c3ccc(C#Cc4ccccc4)cc3)[C@H]2C1	-6.4*
O=C(NC1CCCC1)N1CC(=O)N2[C@@H](CO)[C@@H](c3ccc(-c4cccnc4)cc3)[C@@H]2C1	1.3
COc1ccc(-c2ccc([C@@H]3[C@@H](C#N)N(C(=O)C4CC4)[C@H]3CO)cc2)cc1	1.7
COc1ccccc1NC(=O)N1CCCCN2[C@H](CO)[C@H](c3ccc(-c4cccc(C)c4)cc3)[C@H]2C1	-1.5
COc1ccc(-c2ccc(C3[C@H]4CNC[C@@H]3N4Cc3cncnc3)cc2)cc1 (stereo partly specified)	1.1
COCC#Cc1ccc([C@H]2[C@@H](CO)N3C(=O)CN(C(=O)C4CCOCC4)C[C@H]23)cc1	5.2
O=C(c1cccnc1)N1CCCCN2[C@H](CO)[C@@H](c3ccc(C#Cc4cccnc4)cc3)[C@@H]2C1	-0.3
COc1cccc(-c2ccc([C@H]3[C@@H](C#N)N(C(=O)Cc4ccncc4)[C@@H]3CO)cc2)c1	-3.8*
COCc1cn(CC[C@@H]2CC[C@@H](NC(=O)Nc3c(C)noc3C)[C@H](CO)O2)nn1	-0.021
COc1ccccc1-c1ccc([C@@H]2[C@H](CO)N3CCCCN(C(=O)CN4CCOCC4)C[C@@H]23)cc1	-15*
O=C(NC1CCCC1)N1CC(=O)N2[C@H](C1)[C@@H](c1ccc(-c3cccnc3)cc1)[C@@H]2CO	-5.8*
CCS(=O)(=O)N1CCCCN2[C@H](C1)[C@@H](c1ccc(C#Cc3ccccc3OC)cc1)[C@@H]2CO	-9.5*
C/C=C/c1ccc([C@H]2[C@H](CO)N3C(=O)CN(Cc4ccc(C)cc4)C[C@@H]23)cc1	-5*
COc1ccccc1-c1ccc([C@H]2[C@@H](CO)N[C@@H]2CNC(=O)C2CC2)cc1	-4.2*
CC(=O)NC[C@H]1[C@H](c2ccc(-c3ccccc3)cc2)[C@H](CO)N1C(=O)C1CC1	1.8
CCCNC(=O)N1CC(=O)N2[C@@H](CO)[C@@H](c3ccc(C#Cc4ccccc4)cc3)[C@@H]2C1	-1.1
Cc1cccc(-c2ccc([C@H]3[C@@H](CO)N4CCCCN(C(=O)c5cccnc5)C[C@@H]34)cc2)c1	-0.85
CN1CCN(C(=O)C[C@H]2CC[C@H]3[C@@H](COC[C@H](O)CN3C(=O)c3ccccc3F)O2)CC1	0.32
O=C(NC1CCCC1)N1CC(=O)N2[C@H](CO)[C@H](c3ccc(C4=CCCCC4)cc3)[C@@H]2C1	-2
COCC#Cc1ccc([C@H]2[C@H]3CN(C(=O)COC)CCCCN3[C@H]2CO)cc1	2.4
COc1ccc(-c2ccc([C@H]3[C@H](CO)N4C(=O)CN(C(=O)C5CC5)C[C@@H]34)cc2)cc1	-0.25
CC(=O)NC[C@@H]1[C@H](c2ccc(-c3ccccc3F)cc2)[C@H](CO)N1C(C)=O	2.9
O=C(c1ccccn1)N1CC(=O)N2[C@H](CO)[C@H](c3ccc(C#CCc4ccccc4)cc3)[C@@H]2C1	-1.8
SMILES	IDE exosite inh
CCCNC(=O)N1[C@@H]2CNC[C@H]1C2c1ccc(-c2ccc(C)cc2)cc1 (stereo partly specified)	-3.2*!
C[C@@H]1CCCCO[C@H](CN(C)S(=O)(=O)c2cn(C)cn2)[C@@H](C)CN([C@@H](C)CO)C(=O)c2cc(N(C)C)ccc2O1	0.98
CC(C)NC(=O)N1CC(=O)N2[C@@H](CO)[C@H](c3ccc(/C=C/c4ccccc4)cc3)[C@@H]2C1	-3.4*
CO[C@@H]1CN(C)C(=O)c2cc(NC(=O)c3cnccn3)ccc2OC[C@@H](C)NC[C@@H]1C	0.77
COc1cccc(NC(=O)N2CC(=O)N3[C@H](CO)[C@@H](c4ccc(C5=CCCCC5)cc4)[C@H]3C2)c1	-2.3
C[C@@H](NC(=O)C[C@H]1CC[C@H]2[C@@H](COc3ccc(NS(=O)(=O)c4ccc(Cl)cc4)cc3C(=O)N2C)O1)c1ccccc1	0.27
CN(C)CC(=O)N1[C@@H](C#N)[C@@H](c2ccc(-c3ccc(C(=O)N(C)C)cc3)cc2)[C@@H]1CO	0.87
COc1ccc(NC(=O)N2CCCCN3[C@H](C2)[C@H](c2ccc(-c4ccccc4C)cc2)[C@@H]3CO)cc1	4.2
